Data: PubChem BioAssay (NCI)
Values joined by “and” are separate entries in the source; they are usually repeats but may differ in a detail not shown here. Identical values can stand only once. This is part of a sample that, as a whole, favours compounds with a hit. Of some 79,000 tested, about 15% had one in any assay. Active and inactive are the calls of the source. No stated cut-off is given here; in the data, active means growth inhibition above about 70%; inactive means the rest.

assay: NCI Yeast Anticancer Drug Screen. Data for the bub3 strain (AID 167); conditions: S. cerevisiae bub3 mutant strain, hits give high values; at 50.0 µM unless noted
How it was run: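 Whole-cell yeast assay. The mutant strain was incubated with compounds, and growth inhibition was determined by comparison with vehicle-treated cells.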

**Q.** With `CN1C(=O)n2c(nc3ccccc32)C(Cl)(Cl)C1=O` as the compound, how does the growth inhibition read?
**A.** Its growth inhibition is 34.7% (inactive).

**Q.** For `CCOC(=O)c1c(C)cc(=O)oc1C`, which growth inhibition is on record?
**A.** Its growth inhibition is 2.3% (inactive) and -1.7% (inactive).

**Q.** Which growth inhibition does the source give for `CC(=O)COC(=O)c1ccccc1` here?
**A.** The growth inhibition was 10.2% (inactive).

**Q.** Which growth inhibition does the source give for `Cc1cc2ccccc2c(N=Cc2cc(Br)cc(Br)c2O)c1C#N` here?
**A.** Its growth inhibition is 83.8% (active).

**Q.** For `CC1CCCC(CC(=O)O)(CC(=O)O)C1` (configuration not stated), which growth inhibition is on record?
**A.** The growth inhibition was -4.1% (inactive).

**Q.** Which growth inhibition does the source give for `c1ccc2c(c1)C(=NCCCN1CCCCCCC1)c1cccn1-2` here?
**A.** Its growth inhibition is 23.1% (inactive).

**Q.** For `[CH3][Sn]([CH3])([S]P(=S)(c1ccccc1)c1ccccc1)[S]P(=S)(c1ccccc1)c1ccccc1`, which growth inhibition is on record?
**A.** The growth inhibition was 19.1% (inactive).

**Q.** For `Cc1ccc(Nc2nc(N)nc3c2ncn3C2OC(CO)C(O)C2O)cc1` (configuration not stated), which growth inhibition is on record?
**A.** The growth inhibition was 18.6% (inactive).

**Q.** With `CCOc1ccc(N=Nc2c(O)n(-c3ccc(Cl)cc3)c(=S)n(-c3ccccc3)c2=O)cc1` as the compound, how does the growth inhibition read?
**A.** The growth inhibition was 32.5% (inactive).

**Q.** With `Oc1cccnc1Cl` as the compound, how does the growth inhibition read?
**A.** Its growth inhibition is 13.7% (inactive).

**Q.** For `CCCNCCC`, which growth inhibition is on record?
**A.** Its growth inhibition is 4.2% (inactive).

**Q.** With `COC(=O)CC1(C(=O)OC)NC(=O)c2cc(OC)c(Cl)cc2N1` (configuration not stated) as the compound, how does the growth inhibition read?
**A.** The growth inhibition was -4.9% (inactive).

**Q.** Which growth inhibition does the source give for `COc1cc(OC)c(-c2cc(=O)c3c(OC)c(OC)c(OC)c(OC)c3o2)cc1OC` here?
**A.** The growth inhibition was 36.2% (inactive).

**Q.** With `OC1(c2cccnc2)c2ccccc2Oc2ccccc21` as the compound, how does the growth inhibition read?
**A.** Its growth inhibition is -3.7% (inactive).

**Q.** For `CCCCCP(=O)(O)O.[Cu+2]`, which growth inhibition is on record?
**A.** Its growth inhibition is -31.6% (inactive).

**Q.** Which growth inhibition does the source give for `N#CCNC(=O)Cc1ccccc1` here?
**A.** Its growth inhibition is -30.3% (inactive).

**Q.** With `CC1=C(C(=O)CC(=O)C(=O)Nc2ccc(Cl)cc2C)Sc2ccccc2N1` as the compound, how does the growth inhibition read?
**A.** Its growth inhibition is 6.7% (inactive).

**Q.** With `CC(C)(C)OC(=O)NCC(=O)OC/C=C/c1ccccc1` as the compound, how does the growth inhibition read?
**A.** The growth inhibition was -3.6% (inactive).

**Q.** For `COC(=O)/C=C/c1cccnc1`, which growth inhibition is on record?
**A.** Its growth inhibition is -10.3% (inactive).

**Q.** Which growth inhibition does the source give for `O=C1C=CC(=O)N1c1ccnc(N2C(=O)C=CC2=O)c1` here?
**A.** Its growth inhibition is 11.8% (inactive).

**Q.** For `CCCCCCCCCCCC`, which growth inhibition is on record?
**A.** The growth inhibition was 37.9% (inactive).

**Q.** With `CC1=CC(=O)[C@@H](O)[C@@]2(C)C1C[C@H]1OC(=O)[C@H](C/C=C(/C)C(C)C)[C@H]3C(C)C(O)C4(O)OC[C@@]31C42` (some centres not stated) as the compound, how does the growth inhibition read?
**A.** Its growth inhibition is 80% (active).

assay: NCI Yeast Anticancer Drug Screen. Data for the mlh1 rad18 strain (AID 175); conditions: S. cerevisiae mlh1 rad18 strain growth inhibition, hits give high values; at 50.0 µM unless noted
How it was run: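 Yeast w/ defined DNA-repair lesions; compound exposure; growth vs vehicle controls → % inhibition.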

**Q.** With `O=C(C1=CCCCC1)c1ccc(-c2ccccc2)cc1` as the compound, how does the growth inhibition read?
**A.** Its growth inhibition is 4.65% (inactive).

**Q.** Which growth inhibition does the source give for `COc1ccc(C=O)c(Cl)c1OC` here?
**A.** The growth inhibition was -16.8% (inactive).

**Q.** For `CS(=O)(=O)OCC1OC(n2ncc(=O)[nH]c2=O)C(O)C1O` (configuration not stated), which growth inhibition is on record?
**A.** Its growth inhibition is 11% (inactive).

**Q.** With `Cc1ccc(C(C)C)c(Oc2cc(C)ccc2C(C)C)c1` as the compound, how does the growth inhibition read?
**A.** Its growth inhibition is -19.8% (inactive).

**Q.** With `CC(C)(C)C1CCC2c3c([nH]c4ccccc34)C3C(=O)N(c4cc(Br)cc(Br)c4)C(=O)C3C2C1` (configuration not stated) as the compound, how does the growth inhibition read?
**A.** Its growth inhibition is -46.5% (inactive).

**Q.** For `O=C(O)CCCn1nnc2c(=O)[nH][nH]c(=O)c21`, which growth inhibition is on record?
**A.** Its growth inhibition is 11.6% (inactive).

**Q.** With `Cc1cc(NC(=O)C(=O)Cc2nc3ccccc3s2)ccc1Cl` as the compound, how does the growth inhibition read?
**A.** Its growth inhibition is 19.1% (inactive).

**Q.** For `O=c1/c(=C/c2ccccc2[N+](=O)[O-])sc2nc3ccccc3n12`, which growth inhibition is on record?
**A.** Its growth inhibition is -47.2% (inactive).

**Q.** Which growth inhibition does the source give for `O=P(CSCCO)(c1ccccc1)c1ccccc1` here?
**A.** Its growth inhibition is -36.7% (inactive).

**Q.** Which growth inhibition does the source give for `COc1cccc(/C=C/c2cnc3ccccc3n2)c1OC` here?
**A.** The growth inhibition was -52.1% (inactive).

**Q.** Which growth inhibition does the source give for `Cc1cccc(C(=O)NNC(=O)C(=O)NNC(=O)c2cccc(C)c2)c1` here?
**A.** Its growth inhibition is 26.9% (inactive).

**Q.** Which growth inhibition does the source give for `CN=Nc1c(O)[nH]c2ccc(C)cc12` here?
**A.** Its growth inhibition is 2.05% (inactive).

**Q.** Which growth inhibition does the source give for `CCOC(=O)c1cn[nH]c1C` here?
**A.** The growth inhibition was -1.95% (inactive).

**Q.** Which growth inhibition does the source give for `[N-]=[N+]=Nc1c2c(nc3ccccc13)CCCC2` here?
**A.** The growth inhibition was -4.4% (inactive).

**Q.** With `NC(=O)c1ccc(-c2csc(=S)[nH]2)s1` as the compound, how does the growth inhibition read?
**A.** Its growth inhibition is -5.35% (inactive).

**Q.** For `Nn1nnc2ccccc21`, which growth inhibition is on record?
**A.** Its growth inhibition is 32.1% (inactive).

**Q.** Which growth inhibition does the source give for `Cn1c2ccccc2c(=O)c2[nH]c3ccccc3c21` here?
**A.** The growth inhibition was 76.8% (active).

**Q.** Which growth inhibition does the source give for `CCCCCCCCCCCCCCCCCC(=O)N1CCN(C(=O)CCCCCCCCCCCCCCCCC)C1` here?
**A.** The growth inhibition was 1.05% (inactive).

**Q.** With `CN1C(=O)n2c(nc3ccccc32)C(Cl)(Cl)C1=O` as the compound, how does the growth inhibition read?
**A.** The growth inhibition was 42% (inactive).

**Q.** Which growth inhibition does the source give for `CCOC(=O)c1c(C)cc(=O)oc1C` here?
**A.** Its growth inhibition is -11.8% (inactive) and 8.75% (inactive).

**Q.** Which growth inhibition does the source give for `CC(=O)COC(=O)c1ccccc1` here?
**A.** Its growth inhibition is 26.2% (inactive).

**Q.** For `Cc1cc2ccccc2c(N=Cc2cc(Br)cc(Br)c2O)c1C#N`, which growth inhibition is on record?
**A.** The growth inhibition was 97.8% (active).

**Q.** With `CC1CCCC(CC(=O)O)(CC(=O)O)C1` (configuration not stated) as the compound, how does the growth inhibition read?
**A.** Its growth inhibition is -21.4% (inactive).

**Q.** For `c1ccc2c(c1)C(=NCCCN1CCCCCCC1)c1cccn1-2`, which growth inhibition is on record?
**A.** The growth inhibition was 25.4% (inactive).

**Q.** Which growth inhibition does the source give for `[CH3][Sn]([CH3])([S]P(=S)(c1ccccc1)c1ccccc1)[S]P(=S)(c1ccccc1)c1ccccc1` here?
**A.** Its growth inhibition is 43.9% (inactive).

**Q.** Which growth inhibition does the source give for `Cc1ccc(Nc2nc(N)nc3c2ncn3C2OC(CO)C(O)C2O)cc1` (configuration not stated) here?
**A.** The growth inhibition was 7.35% (inactive).

**Q.** Which growth inhibition does the source give for `CCOc1ccc(N=Nc2c(O)n(-c3ccc(Cl)cc3)c(=S)n(-c3ccccc3)c2=O)cc1` here?
**A.** The growth inhibition was 26.4% (inactive).

**Q.** Which growth inhibition does the source give for `Oc1cccnc1Cl` here?
**A.** The growth inhibition was 2.5% (inactive).

**Q.** For `CCCNCCC`, which growth inhibition is on record?
**A.** The growth inhibition was 1.65% (inactive).

**Q.** With `COC(=O)CC1(C(=O)OC)NC(=O)c2cc(OC)c(Cl)cc2N1` (configuration not stated) as the compound, how does the growth inhibition read?
**A.** The growth inhibition was -19.6% (inactive).

**Q.** For `COc1cc(OC)c(-c2cc(=O)c3c(OC)c(OC)c(OC)c(OC)c3o2)cc1OC`, which growth inhibition is on record?
**A.** The growth inhibition was -21.1% (inactive).

**Q.** With `OC1(c2cccnc2)c2ccccc2Oc2ccccc21` as the compound, how does the growth inhibition read?
**A.** The growth inhibition was -8.2% (inactive).

**Q.** For `CCCCCP(=O)(O)O.[Cu+2]`, which growth inhibition is on record?
**A.** The growth inhibition was -14.2% (inactive).

**Q.** For `N#CCNC(=O)Cc1ccccc1`, which growth inhibition is on record?
**A.** The growth inhibition was -4.7% (inactive).

**Q.** Which growth inhibition does the source give for `CC1=C(C(=O)CC(=O)C(=O)Nc2ccc(Cl)cc2C)Sc2ccccc2N1` here?
**A.** The growth inhibition was -22.6% (inactive).

**Q.** Which growth inhibition does the source give for `CC(C)(C)OC(=O)NCC(=O)OC/C=C/c1ccccc1` here?
**A.** The growth inhibition was 6.1% (inactive).

**Q.** For `COC(=O)/C=C/c1cccnc1`, which growth inhibition is on record?
**A.** The growth inhibition was -12.3% (inactive).

**Q.** For `O=C1C=CC(=O)N1c1ccnc(N2C(=O)C=CC2=O)c1`, which growth inhibition is on record?
**A.** The growth inhibition was 10.2% (inactive).

**Q.** For `CCCCCCCCCCCC`, which growth inhibition is on record?
**A.** Its growth inhibition is -9.9% (inactive).

**Q.** With `CC1=CC(=O)[C@@H](O)[C@@]2(C)C1C[C@H]1OC(=O)[C@H](C/C=C(/C)C(C)C)[C@H]3C(C)C(O)C4(O)OC[C@@]31C42` (some centres not stated) as the compound, how does the growth inhibition read?
**A.** Its growth inhibition is 76.5% (active).
